Drawing on PubChem BioAssay AID504558 (Broad Institute, 2011), this text covers inhibition for 87 compounds.

Each structure is given as a SMILES string. Screen size: about 350,000 compounds; about 2,400 (0.69%) were called active. Cut-off read from the data, not from the text of the source: active = inhibition above about 41%; inconclusive = no clear call, values can overlap the other calls; inactive = below that. For the sample, actives were picked, then their nearest neighbours and some compounds at random.

The nature of the assay: EBV LMP1-driven NF-kappaB luciferase reporter inhibitors, primary screen, cell-based, luminescence, single point (AID 504558).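 Note: 0% = neutral control wells and 100% = reference inhibitor control.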 The note with it: LMP1-induced NF-kappaB luciferase reporter cells, at 12.5 µM, hits give high values.
Consider `Cc1cccc(N(CC(=O)N2CCCC2)S(C)(=O)=O)c1C`, for which the inhibition is -6.4% (inactive).
With `COc1ccc(-c2cc(C(=O)N3CCN(Cc4ccc5c(c4)OCO5)CC3)on2)cc1OC`, the inhibition was 60.2% (active).
As for `C[C@@H]1CN([C@@H](C)CO)C(=O)c2cc(Br)cnc2O[C@H]1CN(C)Cc1ccc(-c2ccccc2)cc1`, the inhibition is -10.5% (inactive).
As to `C[C@H](O)[C@@H]1C(=O)N2CCc3c([nH]c4ccccc34)[C@@H]2C[C@@H]1N(C)C(=O)Nc1ccc(F)cc1`, the inhibition is 3.72% (inactive).
As to `Cc1onc(-c2ccccc2)c1-c1nnc(COC(=O)c2ccc(N(C)C)cc2)o1`, the inhibition is 16.7% (inactive).
Take `COc1cccc(/C=C/c2ccc3ccccc3n2)c1OC(C)=O`: the inhibition was 56.9% (active).
Regarding `CCNC(=S)NNC(=O)c1ccc2ncccc2c1`, the inhibition was 7.73% (inactive).
Turning to `Cc1ccc([C@H]2C[C@H](O)[C@@H](n3cc(COC(=O)c4ccccc4)nn3)CN2CC2CCCCC2)cc1`, the inhibition is 4.84% (inactive).
In the case of `CC1CCCN(C(=O)CN2C(=O)c3ccccc3S2(=O)=O)C1` (configuration not stated) it was -11.4% (inactive); in that of `COC(=O)CCNc1ccc2c(c1)OCCO2`, 45.2% (active).
Regarding `COc1cc(CNC2CCCC2)c(Br)cc1OCc1ccccc1`, the inhibition was -15.5% (inactive).
With `COc1cc2ccc(C(C)=O)c(O)c2cc1OC`, the inhibition is 3.32% (inactive).
Regarding `CCN(Cc1ccncc1)C(=O)CCc1ccccc1`, the inhibition is 78.9% (active).
Then `COCOCCn1cc(CN2CCS(=O)(=O)N(Cc3ccc(-c4ccccc4)cc3)C(CC(C)C)C2=O)nn1` (configuration not stated), with 1.98% (inactive).
For `C[C@H]1CN([C@@H](C)CO)C(=O)c2cc(Br)cnc2O[C@H]1CN(C)S(=O)(=O)c1cccs1`, the inhibition was -1.05% (inactive).
With `Cc1nc2ccccc2nc1CC(O)(c1ccccc1)c1ccccc1`, the inhibition was -2.04% (inactive).
Turning to `Cc1ccc(-c2ccc(CN3C(C(C)C)C(=O)N(Cc4cn(CCC5OCCCO5)nn4)CCS3(=O)=O)cc2)cc1` (configuration not stated), the inhibition was 3.16% (inactive).
Consider `CC1=C(C(=O)N2CCOCC2)CC(CC(=O)NCCN2CCOCC2)C(=O)N1CCC1=CCCCC1` (configuration not stated), for which the inhibition is 6.89% (inactive).
Consider `CCN(C(=O)Nc1cccc2ccccc12)c1ccccc1`, for which the inhibition is 2.61% (inactive).
For `Oc1c(Cl)cc(Cl)c(Cl)c1Cc1c(O)c(Cl)cc(Cl)c1Cl`, the inhibition is 52.3% (active).
Take `CCOC(=O)C(=Cc1ccccc1)C(=O)c1ccccc1`: the inhibition is 31.5% (inactive).
For `O=C(CC(CC(=O)c1ccccc1)c1ccco1)c1ccccc1`, the inhibition is -17.7% (inactive).
Take `Cc1cc(C)nc(-n2nc(C)cc2NC(=O)c2ccc(F)cc2F)n1`: the inhibition was -4.13% (inactive).
Consider `NC(CSC(c1ccccc1)(c1ccccc1)c1ccc(-c2ccccc2)cc1)C(=O)O` (configuration not stated), for which the inhibition is -1.87% (inactive).
Take `O=C(NCc1nnnn1-c1ccc(Cl)cc1)c1ccc2c(c1)OCO2`: the inhibition was -8.64% (inactive).
Regarding `CCCCN1CC(C)(C)[C@H](CC(=O)Nc2ccc(Br)cc2)C1=O`, the inhibition is 3.19% (inactive).
For `Cc1ccc2cccc([N+](=O)[O-])c2n1`, the inhibition is 7.19% (inactive).
In the case of `Cc1cc(C)n(-c2nnc(N3CCN(c4ccccc4)CC3)nn2)n1` it was -13.2% (inactive); in that of `CCCCN1C[C@H](c2ccc(Br)cc2)[C@@H](CC(=O)Nc2ccc(Br)cc2)C1=O`, 1.53% (inactive).
For the compound `CCOc1ccc(N/C=C/C(=O)c2ccccc2)cc1`, the inhibition is 82.1% (active).
As for `COCC(=O)N(C)C[C@H]1Oc2cc(Br)ccc2S(=O)(=O)N([C@H](C)CO)C[C@H]1C`, the inhibition is 0.42% (inactive).
Take `C[C@H](CO)N1C[C@H](C)[C@@H](CN(C)C(=O)C2CCCCC2)OCc2cnnn2CCCC1=O`: the inhibition is 0.386% (inactive).
On to `CC1CCN(C(=O)CSc2nnc(-c3ccco3)n2N)CC1`, for which the inhibition was -6.21% (inactive).
Then `COc1ccc(-c2cn3ccc(C)cc3n2)cc1`, with 48.2% (active); and `COc1cccc(OC)c1C(=O)N1CCN(Cc2ccccc2F)CC1`, with 2.93% (inactive); and `CC1(C)CC(=O)C=C(N2CCOCC2)C1`, with 7.14% (inactive).
`CC(C)CC1C(=O)N(Cc2cn(CC3CCCCC3)nn2)CCS(=O)(=O)N1Cc1ccc(-c2ccc(Cl)cc2)cc1` (configuration not stated): the inhibition is 5.31% (inactive).
On to `O=C(Nc1ccc2c(c1)[C@@H]1C[C@@H](CC(=O)N3CCCCC3)O[C@@H](CO)[C@@H]1O2)NC1CCCCC1`, for which the inhibition was 1.38% (inactive).
Then `CSc1nnc(NC(=O)c2nc(S(=O)(=O)Cc3ccc(C)cc3)ncc2Cl)s1`, with 24.2% (inactive); and `Cc1nc(N)nc(SCc2ccc([N+](=O)[O-])cc2)c1N`, with 50.3% (active); and `Cc1ccc(C(=O)N2CCCc3ccccc32)c(Cl)c1`, with 6.82% (inactive).
Then `Nc1ccccc1-c1nc2ccncc2[nH]1`, with 2.17% (inactive).
In the case of `O=C(OCc1ccccc1)N1CCC2CC1c1ccc(-c3ccc4c(c3)OCO4)cc12` (configuration not stated) it was -5.51% (inactive); in that of `CC(C)=CCc1ccc(O)c(=O)cc1C(C)C`, 52.9% (active); in that of `COc1ccccc1NC(=O)C(CC(=O)O)Cc1cc(C)cc(C)c1` (configuration not stated), -13.3% (inactive).
In the case of `O=C(C1=C[C@H](c2coc3ccccc3c2=O)C[C@H](OCc2ccc(CO)cc2)O1)N1CCOCC1`, the inhibition was -1.64% (inactive).
`O=C(Nc1nnc(-c2ccccc2F)s1)c1ccccc1F`: the inhibition was -3.53% (inactive).
In the case of `COc1cccc(NC(=O)N(C)C[C@@H]2Oc3ncc(Br)cc3C(=O)N([C@@H](C)CO)C[C@H]2C)c1`, the inhibition was 1.17% (inactive).
Then `Nc1cc(=O)c2[nH]cnc2[nH]1`, with 5.05% (inactive).
`CCN(Cc1ccncc1)C(=S)Nc1ccccc1C`: the inhibition was 0.031% (inactive).
With `Cc1ccc(NC(=O)Cn2sc3ccccc3c2=O)cc1`, the inhibition is 0.665% (inactive).
As for `COc1ccc(C(C)(C)C)cc1NC(=O)CN(C)C1=NS(=O)(=O)c2ccccc21`, the inhibition was -11.2% (inactive).
As to `Cn1nccc1C(=O)NC1CCCc2c1cnn2-c1ccccc1F` (configuration not stated), the inhibition was 28.4% (inactive).
In the case of `CCc1nnc(NC(=O)c2cc(S(=O)(=O)N3CCN(CC)CC3)ccc2Cl)s1`, the inhibition is 68.4% (active).
As for `O=C(COC(=O)c1cccc(Cl)c1Cl)NC1CCCCCC1`, the inhibition was -5.21% (inactive).
As for `O=C(O)CCC(=O)N(Cc1ccccc1)Cc1ccccc1`, the inhibition is -12% (inactive).
Turning to `O=C(NCCN1CCOCC1)C1CCN(S(=O)(=O)c2ccccc2)CC1`, the inhibition is 5.14% (inactive).
On to `O=S1(=O)CCN(Cc2ccccc2)CC1`, for which the inhibition was 0.572% (inactive).
For the compound `CCOc1ccc(NC(=S)N2CCC(NC(=O)c3ccccc3)CC2)cc1`, the inhibition was 0.728% (inactive).
As to `O=C1CCC(=O)N1CCC(=O)N(C(=O)NC1CCCCC1)C1CCCCC1`, the inhibition is -0.58% (inactive).
For `O=C(Nc1ccc(C(=O)N2CCOCC2)cc1)Nc1cccc(C(F)(F)F)c1`, the inhibition was 65.4% (active).
For `CC1CCN(c2ccc3c(c2)S(=O)(=O)c2cc(C(=O)O)ccc2C3=O)CC1`, the inhibition was -11.1% (inactive).
For the compound `Cc1cc2cc3n(c2nn1)N=C(Cl)CC3`, the inhibition is 3.98% (inactive).
With `CCc1noc(C)c1C(=O)OCC(=O)c1ccc(NC(=O)CC(C)C)cc1`, the inhibition is 7.07% (inactive).
With `O=c1oc2ccccc2cc1-c1cn(-c2ccccc2)c(=S)[nH]1`, the inhibition was 73.5% (active).
As to `COCCNC(=O)CSc1nc(N)c(NC(=O)c2ccco2)c(=O)[nH]1`, the inhibition is 2.34% (inactive).
On to `COc1ccc(C(=O)OCC(=O)c2cc(C)n(CC3CCCO3)c2C)cc1[N+](=O)[O-]` (configuration not stated), for which the inhibition was 12.7% (inactive).
Then `CCOC(=O)c1c(C)[nH]c2c1-c1ccccc1C(=O)C2=O`, with 92.7% (active); and `C[C@H]1CN([C@@H](C)CO)C(=O)CCCn2cc(nn2)CO[C@@H]1CN(C)C(=O)Nc1ccccc1`, with -0.0595% (inactive).
Then `CCN1C[C@@H]2[C@@H]3C(=O)N(Cc4ccccc4)C(=O)[C@@H]3[C@](Cc3ccccc3)(C(=O)OC)N2C1=NC1CCCCC1`, with 0.675% (inactive); and `C#Cc1cc(N2CCN(C(=O)c3ccoc3)CC2)n2nc(-c3cccc(Cl)c3)cc2n1`, with 53.9% (active).
As to `CCN(CC)c1ccc(/C=N/NC(=O)c2cnccn2)c(O)c1`, the inhibition is 66.9% (active).
For `COc1ccc(-c2cnc3c(c2)C(=O)N([C@H](C)CO)C[C@@H](C)[C@H](CN(C)Cc2ccccc2)O3)cc1`, the inhibition was -7.99% (inactive).
On to `O=C(N=C1SC2CS(=O)(=O)CC2N1Cc1ccccc1)c1ccccc1` (configuration not stated), for which the inhibition is 1.35% (inactive).
In the case of `O=C(CN1C(=O)c2ccccc2S1(=O)=O)N1CCc2ccccc21`, the inhibition was 71.7% (active).
As for `CCOc1ccc(NS(=O)(=O)c2ccc(C(=O)NCC3CCCO3)cc2)cc1` (configuration not stated), the inhibition is -2.59% (inactive).
Regarding `C[C@H]1CN([C@@H](C)CO)C(=O)CCCn2cc(nn2)CO[C@@H]1CN(C)S(=O)(=O)c1ccccc1C#N`, the inhibition was 6.79% (inactive).
With `COc1ccccc1C(=O)NC(=S)Nc1ccc(N2CCOCC2)cc1`, the inhibition was 2.08% (inactive).
Then `CNC(=O)c1ccc(CN(C)C(=O)c2cc(C3CC3)nc3c2cnn3C(C)C)cc1`, with -3.68% (inactive).
As for `C[C@H]1CN([C@@H](C)CO)C(=O)c2cc(-c3cccc(F)c3)cnc2O[C@@H]1CN(C)S(C)(=O)=O`, the inhibition is 5.8% (inactive).
As to `C[C@H]1CN([C@@H](C)CO)C(=O)CCCn2nncc2CO[C@@H]1CN(C)S(=O)(=O)c1cccc(C#N)c1`, the inhibition is 2.8% (inactive).
In the case of `CCN(CC)CCN(C(=O)c1ccc2c(c1)CCCC2)c1nc2c(OC)cccc2s1` it was 9.68% (inactive); in that of `CC(C)CCNC(=O)CC1C(=O)N(Cc2ccccc2)C(C)c2nc3ccccc3n21` (configuration not stated), 48.7% (active).
For `COc1ccc(CN2C[C@H]3CON(C)[C@H]3C[C@H]2c2ccc(-c3cccc(F)c3)cc2)cc1`, the inhibition was 6.65% (inactive).
For `COC(=O)c1sc(NC(=O)c2ccc(OC)cc2OC)nc1C`, the inhibition was 56.8% (active).
Regarding `Cc1ccccc1-c1ccc2c(c1)O[C@@H](CN(C)Cc1ccc(C(=O)O)cc1)[C@@H](C)CN([C@H](C)CO)S2(=O)=O`, the inhibition was 1.79% (inactive).
For `C#CCN(C[C@@H]1[C@@H](OC(=O)NC2CC2)[C@@H](OC(=O)NC2CC2)Cn2c(=O)ccc(=O)n21)S(=O)(=O)c1ccc(C)cc1`, the inhibition is 4.07% (inactive).

A word on the inhibition: it is the relative decrease from the control value, in per cent.
